# PubChem BioAssay (NCATS)
# “And” between values parts separate entries of the source, which are not always exact repeats. Equal entries are not always repeated. Results filed as inconclusive are left out. The source made the active and inactive calls. Unless noted, the call rests on the fitted dose curve.
# Legend:
# [1] = target: Cytochrome P450 2C9 (Homo sapiens) (UniProt P11712); experiment: qHTS Assay for Inhibitors and Substrates of Cytochrome P450 2C9 (AID 883; active means well fitted curve in the direction sought with a large enough effect; an effect the other way counts as inactive or inconclusive; further: potency means the concentration at half of the fitted maximal effect; nearly all actives have a fitted effect of over 60% in size)
# In short: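 Turnover of Luciferin-H (100uM, KM) by 10nM human CYP2C9 was measured over 60 min at 37C with NADPH regeneration; inhibitors and some substrates reduce luminescence. Data normalized to sulphaphenazole 57uM.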
# [2] = target: Cytochrome P450 2D6 (Homo sapiens) (UniProt P10635); experiment: qHTS Assay for Inhibitors and Substrates of Cytochrome P450 2D6 (AID 891; active means well fitted curve in the direction sought with a large enough effect; an effect the other way counts as inactive or inconclusive; further: potency means the concentration at half of the fitted maximal effect; nearly all actives have a fitted effect of over 60% in size)
# In short: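 Luminescent read-out of luciferin formed by 5 nM human CYP2D6 demethylating 30 uM Luciferin-ME EGE (Km level) over 60 min at room temperature after NADPH regeneration addition. Data normalized to full inhibition by 1.43 uM quinidine.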
# [3] = target: Estrogen receptor (Homo sapiens) (UniProt P03372); experiment: qHTS assay for small molecule antagonists of estrogen receptor alpha signaling (AID 588513; active means well fitted curve in the direction sought with a large enough effect in the signal ratio, with a control signal flat, not every such curve was filed as active; the % refers to the signal ratio; further: on the % scale 0 is the no-effect control and ±100 the full control effect)
# In short: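 ER-alpha-UAS-bla GripTite HEK 293 cells in 2% charcoal/dextran-treated FBS medium; compounds titrated (1:2, duplicate), then stimulated with 0.5 nM 17-beta-estradiol for 18 h at 37C. CCF4 beta-lactamase fluorescence; Hill-fit IC50 and efficacy.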
# [4] = target: Estrogen receptor (Homo sapiens) (UniProt P03372); experiment: qHTS assay for small molecule agonists of estrogen receptor alpha signaling (AID 588514);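 further: 0% = vehicle only and 100% = reference agonist; nearly all actives have a fitted effect of over 70% in size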
# In short: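 Efficacy is expressed against 20 nM 17-beta-estradiol (100%) and DMSO basal (0%); EC50 from Hill equation. Assay: beta-lactamase reporter in ER-alpha-UAS-bla HEK 293 cells, 18 h compound incubation, CCF4 detection.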
# [5] = qHTS assay for small molecule antagonists of peroxisome proliferator-activated receptor delta signaling (AID 588535; active means well fitted inhibition curve with a large enough effect in the signal ratio, with a control signal flat, not every such curve was filed as active; the % refers to the signal ratio;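 on max response: cells co-treated with a PPAR-delta agonist as stimulator during compound exposure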); details: HEK293T PPARd-UAS-bla, beta-lactamase FRET ratio, 18 h; 460 nm channel
# In short: (§1)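 Titrations were run on PPAR-delta-UAS-bla HEK293T cells in charcoal/dextran-stripped serum, incubated 18 h at 37 C. CCF4 fluorescence (460/530 nm) after 2 h RT; Hill equation yields IC50 and maximal response.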
# [6] = target: Peroxisome proliferator-activated receptor delta (Homo sapiens) (UniProt Q03181); experiment: as above
# In short: as §1
# [7] = target: Peroxisome proliferator-activated receptor gamma (Homo sapiens) (UniProt P37231); experiment: qHTS assay for small molecule agonists of peroxisome proliferator-activated receptor gamma signaling (AID 588536; active means well fitted curve in the direction sought with a large enough effect in the signal ratio, with a control signal flat, not every such curve was filed as active; the % refers to the signal ratio;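 further: 0% = DMSO basal wells and 100% = rosiglitazone at 2 µM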)
# In short: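 Beta-lactamase reporter read-out: CCF4 fluorescence (ex 405, em 460/530 nm) after 2 h at RT. HEK293 GeneBLAzer cells were treated for 16 h at 37 C. Hill fits gave EC50 and efficacy versus 2 uM rosiglitazone (100%) and DMSO (0%).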
# [8] = qHTS assay for small molecule agonists of retinoid X receptor alpha signaling (AID 588544); details: HEK293T RXRa-UAS-bla, beta-lactamase reporter, 18 h; 530 nm emission;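 on activation: 0% = DMSO basal wells and 100% = reference agonist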
# [9] = target: Retinoic acid receptor RXR-alpha (Homo sapiens) (UniProt P19793); experiment: as above
# [10] = qHTS assay for small molecule antagonists of retinoid X receptor alpha signaling (AID 588546); details: HEK293T RXRa-UAS-bla, beta-lactamase ratio, antagonist mode; measured here: W530 green channel, cytotoxicity proxy;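 further: cells stimulated with 9-cis-retinoic acid as agonist; on the % scale 0 is the no-effect control and ±100 the full control effect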
# In short: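 Beta-lactamase reporter inhibition, read as CCF4 fluorescence ratio (ex 405, em 460/530 nm) after 2 h at RT. HEK293T UAS-bla cells, 2500/well, were stimulated with 9-cis-RA at 500 or 100 nM final alongside test compound for 18 h at 37 C.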
# [11] = target: Thyroid hormone receptor beta (Homo sapiens) (UniProt P10828); experiment: qHTS assay for small molecule antagonists of thyroid hormone receptor beta signaling (AID 588547; active means well fitted inhibition curve with a large enough effect in the signal ratio, with a control signal flat, not every such curve was filed as active; the % refers to the signal ratio;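 further: cells stimulated with 0.4 nM T3 agonist during compound exposure; on the % scale 0 is the no-effect control and ±100 the full control effect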); details: TR-UAS-bla HEK293, beta-lactamase ratio, antagonist mode, 18 h
# In short: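 Inhibition of T3-driven (0.4nM final) beta-lactamase reporter activity was measured over 0.59 nM to 92 uM compound after 18 h at 37 C. The cells were GripTite HEK293 TR-UAS-bla in charcoal/dextran-stripped serum, with CCF4 ratio read-out and IC50 from Hill fits.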
# [12] = qHTS assay for small molecule agonists of the antioxidant response element (ARE) signaling pathway (AID 651741; active means well fitted activation curve with a large enough effect in the signal ratio; the % refers to the signal ratio; further: potency means the concentration at half of the fitted maximal effect; on activation: % of control where 0% means no effect)
# In short: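 Beta-lactamase reporter under ARE control in HepG2 cells, 2,000 per well, was induced by 16 h compound treatment at 37 C. Read-out was fluorescence from LiveBLAzer B/G FRET substrate after 2 h at room temperature.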
# [13] = qHTS assay for small molecule activators of the p53 signaling pathway (AID 651743; active means well fitted activation curve with a large enough effect in the signal ratio, not every such curve was filed as active; the % refers to the signal ratio; further: % of control where 0% means no effect); details: HCT-116 p53RE-bla, beta-lactamase FRET ratio, 16 h; activation: stronger effect = higher value
# In short: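 After 16 hours compound treatment at 37 C, HCT-116 cells stably expressing p53RE-driven beta-lactamase were loaded with LiveBLAzer B/G FRET substrate for 2 hours at room temperature. Fluorescence intensity served as the p53 activation read-out.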
# [14] = qHTS assay to identify small molecules that stimulate interleukin-8 (IL-8) secretion (AID 651758; active means well fitted activation curve with a large enough effect in the signal ratio; the % refers to the signal ratio; further: 0% is about no effect)
# In short: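 Secreted IL-8 measured homogeneously by TR-FRET (two labelled anti-IL-8 antibodies, 1-3 h at room temperature) after a 16 h, 37 C compound treatment of THP-1 cells at 2000 cells/well.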
# [15] = qHTS profiling for inhibitors of Plasmodium falciparum proliferation (AID 504749; active means well fitted curve in the direction sought with a large enough effect; an effect the other way counts as inactive or inconclusive;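 further: 0% = DMSO vehicle and full inhibition = artemisinin control; nearly all actives have a fitted effect of over 60% in size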); details: P. falciparum in erythrocytes, SYBR Green DNA, 72 h, at 28.7 µM (top of the series)
# In short: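 SYBR Green fluorescence of parasite DNA, read after lysis and overnight dark incubation, measured growth over 72 h in erythrocyte culture at 0.3% parasitemia and 2.5% hematocrit. Data normalised to DMSO and 0.29 uM artemisinin, with plate-drift correction.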
# [16] = target: Glucocorticoid receptor (Homo sapiens) (UniProt P04150); experiment: qHTS assay for small molecule agonists of glucocorticoid receptor signaling (AID 588532; active means well fitted curve in the direction sought with a large enough effect in the signal ratio, with a control signal flat; the % refers to the signal ratio;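 further: 100% = dexamethasone at 0.1 µM and 0% = DMSO only wells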); details: HeLa MMTV-bla, beta-lactamase ratio, agonist, 18 h; stronger effect = higher value; percent of dexamethasone control, DMSO zero
# In short: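 Using MMTV-bla HeLa cells in medium with 1% stripped FBS and 25 mM HEPES, compounds were titrated and incubated overnight-length (18 h). Beta-lactamase cleavage of CCF4 was quantified by dual-emission fluorescence.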
# [17] = qHTS assay for small molecule activators of the nuclear factor-kappa B (NF-kB) signaling pathway (AID 651749; active means well fitted activation curve with a large enough effect in the signal ratio; the % refers to the signal ratio; further: % of control where 0% means no effect); details: NF-kB-bla ME-180 cells, beta-lactamase FRET ratio, 16 h; stronger effect = higher value
# In short: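 Activation measured after 16 hr compound treatment at 37C, 5% CO2, of 2,000 ME-180 cells/well stably expressing an NF-kB response element–driven beta-lactamase reporter, via FRET-disruption fluorescence.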
# [18] = target: Bile acid receptor (Homo sapiens) (UniProt Q96RI1); experiment: qHTS assay for small molecule antagonists of farnesoid X receptor signaling (AID 588526); further: on the % scale 0 is the no-effect control and ±100 the full control effect
# In short: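 Beta-lactamase reporter antagonist mode: HEK293T FXR-UAS-bla cells, titrated compound, CDCA stimulation, 16 h 37 C, CCF4 dye 2 h RT. Data normalized to CDCA 50 uM and DMSO; Hill-fit IC50.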
# [19] = target: Glucocorticoid receptor (Homo sapiens) (UniProt P04150); experiment: qHTS assay for small molecule antagonists of glucocorticoid receptor signaling (AID 588533; active means well fitted inhibition curve with a large enough effect in the signal ratio, with a control signal flat, not every such curve was filed as active; the % refers to the signal ratio)
# In short: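 Antagonist-mode qHTS: compound titrations added to GRE-bla HeLa cells, then dexamethasone 2 nM final; 18 h, 37 C. CCF4 FRET fluorescence normalized to dexamethasone and DMSO; IC50 from Hill fit.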
# Chain of Cytochrome P450 2C9 (Homo sapiens) (P11712 whole entry, looked up): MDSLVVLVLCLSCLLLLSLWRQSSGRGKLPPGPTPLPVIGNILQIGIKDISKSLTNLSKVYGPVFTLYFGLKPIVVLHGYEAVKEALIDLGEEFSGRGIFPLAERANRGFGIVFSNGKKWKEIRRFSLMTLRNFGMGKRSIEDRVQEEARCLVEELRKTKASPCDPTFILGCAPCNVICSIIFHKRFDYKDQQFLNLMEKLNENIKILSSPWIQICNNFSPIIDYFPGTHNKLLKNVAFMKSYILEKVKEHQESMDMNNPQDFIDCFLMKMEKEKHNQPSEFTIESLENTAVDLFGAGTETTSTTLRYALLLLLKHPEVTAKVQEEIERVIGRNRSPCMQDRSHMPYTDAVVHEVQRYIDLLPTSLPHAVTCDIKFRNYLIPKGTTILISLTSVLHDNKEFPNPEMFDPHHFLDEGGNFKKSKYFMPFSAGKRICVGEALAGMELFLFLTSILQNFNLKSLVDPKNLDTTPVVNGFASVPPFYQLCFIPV
# Chain of Glucocorticoid receptor (Homo sapiens) (P04150 whole entry, looked up): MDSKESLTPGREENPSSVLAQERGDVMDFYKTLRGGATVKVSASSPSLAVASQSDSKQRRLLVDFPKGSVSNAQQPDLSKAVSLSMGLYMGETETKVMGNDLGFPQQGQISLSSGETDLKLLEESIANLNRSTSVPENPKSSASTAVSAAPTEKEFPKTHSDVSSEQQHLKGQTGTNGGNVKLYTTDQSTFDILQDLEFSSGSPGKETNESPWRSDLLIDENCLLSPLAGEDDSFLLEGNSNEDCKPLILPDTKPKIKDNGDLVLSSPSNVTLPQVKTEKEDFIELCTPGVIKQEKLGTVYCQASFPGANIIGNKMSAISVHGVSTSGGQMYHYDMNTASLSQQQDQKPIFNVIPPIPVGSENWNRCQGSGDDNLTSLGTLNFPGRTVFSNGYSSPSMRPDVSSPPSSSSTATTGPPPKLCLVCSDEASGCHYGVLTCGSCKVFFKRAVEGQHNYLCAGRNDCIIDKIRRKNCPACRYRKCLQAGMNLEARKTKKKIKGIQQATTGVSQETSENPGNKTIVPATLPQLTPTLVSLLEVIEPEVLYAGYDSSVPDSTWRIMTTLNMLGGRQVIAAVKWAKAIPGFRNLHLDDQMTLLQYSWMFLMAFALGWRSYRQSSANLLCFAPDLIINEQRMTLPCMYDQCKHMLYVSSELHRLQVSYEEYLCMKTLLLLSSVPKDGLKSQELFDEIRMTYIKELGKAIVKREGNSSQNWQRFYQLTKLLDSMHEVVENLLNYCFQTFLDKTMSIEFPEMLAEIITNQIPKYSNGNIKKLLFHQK
# Chain of Peroxisome proliferator-activated receptor delta (Homo sapiens) (Q03181 whole entry, looked up): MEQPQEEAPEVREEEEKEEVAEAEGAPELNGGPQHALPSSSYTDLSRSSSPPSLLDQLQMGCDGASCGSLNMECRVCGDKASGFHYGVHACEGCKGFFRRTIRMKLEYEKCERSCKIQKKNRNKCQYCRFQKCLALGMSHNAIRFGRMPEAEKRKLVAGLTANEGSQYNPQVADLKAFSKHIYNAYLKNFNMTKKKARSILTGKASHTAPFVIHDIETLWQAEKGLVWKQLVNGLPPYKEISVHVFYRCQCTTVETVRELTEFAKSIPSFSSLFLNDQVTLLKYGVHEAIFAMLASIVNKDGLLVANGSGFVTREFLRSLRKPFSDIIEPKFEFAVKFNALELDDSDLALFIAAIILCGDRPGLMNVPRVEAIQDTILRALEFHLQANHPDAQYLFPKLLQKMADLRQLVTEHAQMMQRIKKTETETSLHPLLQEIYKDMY
# Chain of Thyroid hormone receptor beta (Homo sapiens) (P10828 whole entry, looked up): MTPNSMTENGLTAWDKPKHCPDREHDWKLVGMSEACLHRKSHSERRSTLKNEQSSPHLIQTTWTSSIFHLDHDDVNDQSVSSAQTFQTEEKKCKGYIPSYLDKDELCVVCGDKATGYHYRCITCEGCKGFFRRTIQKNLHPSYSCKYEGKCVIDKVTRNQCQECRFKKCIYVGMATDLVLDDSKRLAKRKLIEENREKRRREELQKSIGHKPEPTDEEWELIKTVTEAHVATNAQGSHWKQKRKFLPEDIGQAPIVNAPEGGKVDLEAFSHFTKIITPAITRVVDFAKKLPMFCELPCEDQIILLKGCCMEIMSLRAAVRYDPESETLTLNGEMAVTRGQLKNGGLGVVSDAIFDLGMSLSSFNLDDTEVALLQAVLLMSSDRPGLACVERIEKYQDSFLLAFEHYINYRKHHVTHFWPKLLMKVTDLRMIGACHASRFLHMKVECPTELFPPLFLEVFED
# Chain of Retinoic acid receptor RXR-alpha (Homo sapiens) (P19793 whole entry, looked up): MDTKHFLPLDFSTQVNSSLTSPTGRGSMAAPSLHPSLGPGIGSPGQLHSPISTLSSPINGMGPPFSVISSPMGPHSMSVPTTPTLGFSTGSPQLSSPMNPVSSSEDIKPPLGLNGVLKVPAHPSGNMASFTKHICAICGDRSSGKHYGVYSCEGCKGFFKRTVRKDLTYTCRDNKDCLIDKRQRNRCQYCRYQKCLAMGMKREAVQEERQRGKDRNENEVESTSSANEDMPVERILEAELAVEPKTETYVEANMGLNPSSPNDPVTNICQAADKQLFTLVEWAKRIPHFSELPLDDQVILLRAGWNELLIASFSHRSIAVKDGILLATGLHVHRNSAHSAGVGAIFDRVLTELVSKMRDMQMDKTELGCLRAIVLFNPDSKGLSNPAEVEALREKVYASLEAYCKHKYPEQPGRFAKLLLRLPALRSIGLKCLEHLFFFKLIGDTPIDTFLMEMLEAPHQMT
# Chain of Estrogen receptor (Homo sapiens) (P03372 whole entry, looked up): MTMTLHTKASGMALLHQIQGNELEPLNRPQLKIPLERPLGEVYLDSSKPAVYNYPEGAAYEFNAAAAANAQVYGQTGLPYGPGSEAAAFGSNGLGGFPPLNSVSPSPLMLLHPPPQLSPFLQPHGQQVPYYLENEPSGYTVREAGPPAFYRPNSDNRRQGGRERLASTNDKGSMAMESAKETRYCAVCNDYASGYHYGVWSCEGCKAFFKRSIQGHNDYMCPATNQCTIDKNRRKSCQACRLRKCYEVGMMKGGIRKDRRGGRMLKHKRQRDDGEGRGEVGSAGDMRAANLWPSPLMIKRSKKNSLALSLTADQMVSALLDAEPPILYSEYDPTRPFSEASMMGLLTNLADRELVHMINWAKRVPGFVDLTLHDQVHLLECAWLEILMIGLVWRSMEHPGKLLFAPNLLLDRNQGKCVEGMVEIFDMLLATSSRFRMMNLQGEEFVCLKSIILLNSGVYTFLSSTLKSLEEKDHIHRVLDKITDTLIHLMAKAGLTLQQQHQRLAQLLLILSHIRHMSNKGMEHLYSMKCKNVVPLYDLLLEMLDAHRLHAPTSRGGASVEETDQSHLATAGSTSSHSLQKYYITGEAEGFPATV
# Chain of Peroxisome proliferator-activated receptor gamma (Homo sapiens) (P37231 whole entry, looked up): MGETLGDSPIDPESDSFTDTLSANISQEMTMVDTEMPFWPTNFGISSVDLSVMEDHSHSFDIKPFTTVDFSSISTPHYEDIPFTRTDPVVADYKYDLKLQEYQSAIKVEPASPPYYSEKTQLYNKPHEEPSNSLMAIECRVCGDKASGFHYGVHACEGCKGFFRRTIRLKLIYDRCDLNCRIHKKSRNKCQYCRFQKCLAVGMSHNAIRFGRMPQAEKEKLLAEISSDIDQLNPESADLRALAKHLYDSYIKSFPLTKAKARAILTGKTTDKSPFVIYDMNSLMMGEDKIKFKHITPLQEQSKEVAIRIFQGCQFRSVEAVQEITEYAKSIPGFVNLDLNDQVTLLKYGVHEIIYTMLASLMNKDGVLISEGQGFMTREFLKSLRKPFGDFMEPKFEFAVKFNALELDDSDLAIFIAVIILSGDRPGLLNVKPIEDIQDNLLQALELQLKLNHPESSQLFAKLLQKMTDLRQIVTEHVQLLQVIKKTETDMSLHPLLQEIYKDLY
# Chain of Cytochrome P450 2D6 (Homo sapiens) (P10635 whole entry, looked up): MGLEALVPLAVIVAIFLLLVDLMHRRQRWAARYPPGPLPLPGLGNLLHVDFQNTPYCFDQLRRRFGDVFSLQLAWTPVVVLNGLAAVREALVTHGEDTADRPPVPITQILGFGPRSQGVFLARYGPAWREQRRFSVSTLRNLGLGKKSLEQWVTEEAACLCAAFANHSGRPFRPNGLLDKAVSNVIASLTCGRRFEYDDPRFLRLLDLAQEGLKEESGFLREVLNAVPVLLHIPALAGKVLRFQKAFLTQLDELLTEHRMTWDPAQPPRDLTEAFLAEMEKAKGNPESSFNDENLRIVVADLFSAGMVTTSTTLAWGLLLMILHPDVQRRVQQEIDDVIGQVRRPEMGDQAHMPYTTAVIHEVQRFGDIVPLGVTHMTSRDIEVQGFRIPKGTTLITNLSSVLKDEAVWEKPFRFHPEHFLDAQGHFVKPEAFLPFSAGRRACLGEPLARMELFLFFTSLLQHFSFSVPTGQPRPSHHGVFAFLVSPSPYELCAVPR
# Chain of Bile acid receptor (Homo sapiens) (Q96RI1 whole entry, looked up): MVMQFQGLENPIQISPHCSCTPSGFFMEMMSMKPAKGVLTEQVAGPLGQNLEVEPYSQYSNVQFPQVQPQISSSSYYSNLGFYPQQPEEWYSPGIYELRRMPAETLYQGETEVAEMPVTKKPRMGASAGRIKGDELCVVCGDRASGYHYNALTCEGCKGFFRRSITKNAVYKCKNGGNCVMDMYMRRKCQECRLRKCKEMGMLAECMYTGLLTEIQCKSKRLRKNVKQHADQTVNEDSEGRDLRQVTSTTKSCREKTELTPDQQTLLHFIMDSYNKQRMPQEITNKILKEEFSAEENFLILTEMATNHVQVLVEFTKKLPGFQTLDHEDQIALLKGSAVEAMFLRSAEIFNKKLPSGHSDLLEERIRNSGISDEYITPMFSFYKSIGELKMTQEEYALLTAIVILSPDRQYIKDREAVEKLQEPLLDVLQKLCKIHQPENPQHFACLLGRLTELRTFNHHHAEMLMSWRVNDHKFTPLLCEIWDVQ
smiles,measurement,setting,value
CCC/C=C(\CCC)C(NS(=O)(=O)c1ccc(C(F)(F)F)cc1)c1ccc(C(=O)OC)cc1 (stereo unspecified),Potency,[1],3.16 µM (active)
COC(=O)[C@@]1(Cc2ccccc2)[C@H]2c3cc(C(=O)N4CCCC4)n(Cc4ccccn4)c3C[C@H]2CN1C(=O)c1ccccc1,Potency,[1],0.199 µM (active)
CCC[C@@H]1C[C@@]1(CCC)C(NC(=O)c1ccccc1)c1cccc(Cl)c1 (stereo partly specified),Potency,[2],3.16 µM (active)
CCC/C=C(\CCC)C(NS(=O)(=O)c1ccc(Cl)cc1)c1ccc(C(=O)OC)cc1 (stereo unspecified),Potency,[1],3.16 µM (active)
CCCC[C@@H]1C[C@H]1C(NC(=O)c1ccco1)c1ccc(Cl)cc1 (stereo partly specified),Potency,[1],3.98 µM (active)
CN1[C@H]2CC(OC(=O)[C@H](CO)c3ccccc3)C[C@H]1[C@H]1O[C@H]12 (stereo partly specified),Potency,[3],inactive
same,outcome,[4],inactive
same,max response,[5],-6.66% and 15.5%
same,outcome,[6],inactive
same,outcome,[7],inactive
same,max response,[8],3.87% and -2.7%
same,outcome,[9],inactive
same,max response,[10],-12.3% and -10.2%
same,activity change % (negative = inhibition),[11],-22.7% (inactive) and -1.59% (inactive)
same,Potency,[12],inactive
same,activation,[13],-1.86% (inactive) and -3.02% (inactive)
same,outcome,[14],inactive
same,"activity, negative = inhibition",[15]; parasite line A,1.25% (inactive)
same,"activity, negative = inhibition",[15]; parasite line B,-7.4% (inactive)
O=C(/C=C/c1ccc(O)c(O)c1)OC1C[C@](O)(C(=O)O)C[C@@H](O)[C@H]1O (stereo partly specified),activation,[16],6.81% (inactive) and -6.91% (inactive)
same,max response,[5],3.46% and 31.4%
same,outcome,[6],inactive
same,max response,[8],6.31% and 0.0385%
same,outcome,[9],inactive
same,max response,[10],-7.31% and 4.34%
same,activity change % (negative = inhibition),[11],-9.6% (inactive) and 0.221% (inactive)
same,activation,[13],-1.07% (inactive) and -1.86% (inactive)
C=CC(=O)OCC(CO)(COC(=O)C=C)COC(=O)C=C,activation,[16],-3.48% (inactive) and -11.6% (inactive)
CCCCCCCC[N+](CCCCCCCC)(CCCCCCCC)CCCCCCCC,Potency,[12],8.41 µM (active)
CNc1ccc(O)cc1,Potency,[12],13.3 µM (active)
same,activation,[13],-13.4% (inactive)
same,activation,[17],-0.994% (inactive)
O=C=Nc1ccc(Cc2ccc(N=C=O)cc2)cc1,Potency,[18],inactive
same,activation,[16],5.29% (inactive) and -5.07% (inactive)
same,Potency,[19],inactive
same,max response,[5],-20% and 23.7%
same,outcome,[6],inactive
same,max response,[8],-1.3% and -4.07%
same,outcome,[9],inactive
same,max response,[10],-3.54% and -5.83%
same,activity change % (negative = inhibition),[11],-3.37% (inactive) and 10% (inactive)
same,Potency,[12],inactive
same,activation,[13],6.25% (inactive) and 1.32% (inactive)
same,activation,[17],0.0924% (inactive)
same,outcome,[14],inactive
CC/C(=C(\c1ccccc1)c1ccc(OCCN(C)C)cc1)c1ccc(O)cc1,activation,[16],5.28% (inactive)
